Screens deposited in PubChem by The Scripps Research Institute Molecular Screening Center.
hgDAF12 agonist – hgDAF-12 agonism, primary luciferase screen | hit rate 1.8% among 370,000 | activation, % at 6.8 µM | AID 687014 | HEK293 GAL4-hgDAF12 UAS-luciferase reporter, agonist luminescence; normalized to butyrate control;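 active means activation above a cutoff set at the mean of all screened compounds plus 3 SD, cut at about 10% in these data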;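 further: 0% = DMSO wells and 100% = sodium butyrate wells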
DAX1 inh-1 – inhibits human nuclear receptor DAX1. HEK293 Gal4-DAX1 luciferase reporter, luminescence. AID 504766. P51843. hit rate 0.99% among 340,000. inhibition, % at 6.75 µM;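 active means inhibition above the mean over all tested compounds plus 3 SD, cut at about 4.2% in these data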;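 further: 0% = DAX1-transfected cells with DMSO and 100% = empty-vector control cells with DMSO; inhibition shows as a rise in luminescence from relieved DAX1 repression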
Target sequence (P51843 207-470 limits assumed): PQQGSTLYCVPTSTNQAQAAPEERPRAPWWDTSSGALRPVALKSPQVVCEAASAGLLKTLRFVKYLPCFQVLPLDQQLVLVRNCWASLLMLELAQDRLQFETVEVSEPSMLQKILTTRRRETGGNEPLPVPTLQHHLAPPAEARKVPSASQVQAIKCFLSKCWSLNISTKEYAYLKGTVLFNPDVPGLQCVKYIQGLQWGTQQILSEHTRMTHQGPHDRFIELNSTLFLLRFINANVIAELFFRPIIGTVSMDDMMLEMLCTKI
hcDAF-12 act – activates DAF-12 receptor from parasite H. contortus. activation, % at 6.8 µM. hit rate 1.4% among 370,000. HEK293 hcDAF-12 lit1-tk-luc reporter, luminescence; 0% DMSO, 100% Δ7-dafachronic acid. AID 652067;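 active means activation above the mean of all tested compounds plus 3 SD, cut at about 5.5% in these data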;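 further: 100% = response to 3 µM Δ7-dafachronic acid high control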
SMARCA2 activ – SMARCA2 function activation, primary screen; MG213 cells, MMTV-luciferase reporter, dexamethasone, overnight; activation, % at 9.1 µM; hit rate 1% among 370,000; AID 652017; in the data active means activation above about 7.8%;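 further: 0% = vehicle wells and 100% = reference activator wells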
DAX1 inh-2 – DAX1 (NR0B1) inhibition, primary screen. inhibition, % at 6.8 µM. HEK293T StAR-luciferase reporter, SF-1/DAX-1 repression relief. hit rate 1.1% among 370,000;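 active means inhibition above the mean over all tested compounds plus 3 SD, cut at about 3.6% in these data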;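 further: 0% = DAX-1 cells with DMSO and 100% = cells lacking DAX-1 with DMSO; higher inhibition means more luminescence from relief of DAX-1 repression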
ssDAF12 agonist – activators of S. stercoralis DAF-12 nuclear receptor | activation, % at 6.8 µM | hit rate 1% among 370,000 | HEK293 ssDAF-12/GRIP1 lit1-tk-luc reporter, luminescence; % of 3 µM dafachronic acid response;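 active means activation above the mean over all tested compounds plus 3 SD, cut at about 0.9% in these data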;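 further: 0% = DMSO-only wells and 100% = 3 µM delta7-dafachronic acid wells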
hgDAF12 conf – confirmation of H. glycines DAF-12 agonists; activation, % at 6.8 µM; hit rate 80% among 3,300; HEK293 GAL4-hgDAF12 luciferase reporter, agonist mode; percent of butyrate response; shares compounds with hgDAF12 agonist; AID 743050;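 active means mean activation over triplicate wells above the hit cutoff derived from the earlier primary screen, cut at about 11% in these data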;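 further: 0% = DMSO low control and 100% = 2 mM sodium butyrate high control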
LXR ag 2 – counter-screen for DAF-12 agonists: agonists of human LXR-beta; shares compounds with hgDAF12 agonist; 3,300 tested, under 10 active; HEK293 Gal4-LXR luciferase reporter, 24 h; AID 743051; activation, % at 6.8 µM;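 active means mean activation of the triplicate above a set limit carried over from the primary screen, none filed active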
* hit, by the source's call. In the library only some 4.8% were active in any assay of this set; here they are far more common.

`CCOC(=O)c1sc(NC(=O)c2sccc2C)cc1C` gave hgDAF12 agonist 17*, DAX1 inh-1 3, hcDAF-12 act 6.4*, SMARCA2 activ 0, DAX1 inh-2 2, ssDAF12 agonist 1.2*, hgDAF12 conf 17* and LXR ag 2 1.
Screening CCOC(=O)[C@]12CCCCC/C=C\1N(Cc1ccc(OC)cc1)C(=O)[C@H]2CC(=O)N1CCN(C(=O)C2CC2)CC1 returned hgDAF12 agonist -1, hcDAF-12 act -3, SMARCA2 activ 0, DAX1 inh-2 0 and ssDAF12 agonist -1.
For O=C(NC1CCCCN(Cc2cccc(C(F)(F)F)c2)C1=O)c1ccc(-c2ccccc2)cc1 (stereo unspecified) the results were hgDAF12 agonist -1, hcDAF-12 act -3, SMARCA2 activ -3, DAX1 inh-2 -2 and ssDAF12 agonist -1.
O=C(CNC(=O)c1cccs1)c1ccc([N+](=O)[O-])cc1 was read as hgDAF12 agonist 4, DAX1 inh-1 1, hcDAF-12 act 1, SMARCA2 activ 2, DAX1 inh-2 2 and ssDAF12 agonist -1.
CNc1ccccc1/C(O)=C(\C#N)C(=O)NCc1cccc2ccccc12 was read as hgDAF12 agonist -1, hcDAF-12 act -2, SMARCA2 activ -1, DAX1 inh-2 0 and ssDAF12 agonist -1.
`Clc1ccc(-n2cc(COCc3ccccc3)nn2)cc1` gave hgDAF12 agonist 21*, DAX1 inh-1 0, hcDAF-12 act 5, SMARCA2 activ 6, DAX1 inh-2 3.8*, ssDAF12 agonist 0, hgDAF12 conf 11* and LXR ag 2 1.
`COc1c2c(cc3c1c(=O)c1ccccc1n3C)OCO2` gave hgDAF12 agonist 1, hcDAF-12 act 1, SMARCA2 activ 5, DAX1 inh-2 0 and ssDAF12 agonist -1.
`O=C(Nc1csc([N+](=O)[O-])c1)Nc1ccccc1Cl` gave hgDAF12 agonist 2, DAX1 inh-1 2, hcDAF-12 act -1, SMARCA2 activ -3, DAX1 inh-2 -1 and ssDAF12 agonist -1.
Screening O=C(Nc1ccccc1Br)c1ccc2nccnc2c1 returned hgDAF12 agonist 15*, DAX1 inh-1 1, hcDAF-12 act 2, SMARCA2 activ 5, DAX1 inh-2 1, ssDAF12 agonist 0, hgDAF12 conf 11* and LXR ag 2 0.
`O=C(Nc1nc2ncccn2c1-c1ccc(C(F)(F)F)cc1)C1CC1` gave hgDAF12 agonist 2, hcDAF-12 act 2, SMARCA2 activ -4, DAX1 inh-2 -1 and ssDAF12 agonist -1.
`COc1ccc(-c2cc(-c3ccc(OC)cc3)[nH]n2)cc1` gave hgDAF12 agonist 7, DAX1 inh-1 -1, hcDAF-12 act -2, SMARCA2 activ -1, DAX1 inh-2 0 and ssDAF12 agonist 0.
CSc1ccccc1C(=O)Nc1ccc2c(c1)OCCO2 was read as hgDAF12 agonist 3, DAX1 inh-1 0, hcDAF-12 act 0, SMARCA2 activ 2, DAX1 inh-2 1 and ssDAF12 agonist -1.
For CCc1ccc(C(=O)Nc2cc(C)ccc2F)s1 the results were hgDAF12 agonist 16*, DAX1 inh-1 1, hcDAF-12 act 4, SMARCA2 activ 1, DAX1 inh-2 1, ssDAF12 agonist 0, hgDAF12 conf 7 and LXR ag 2 0.
N/C(=N\OC(=O)COc1ccc(Br)cc1Cl)c1ccncc1 was read as hgDAF12 agonist 14*, DAX1 inh-1 2, hcDAF-12 act 6.3*, SMARCA2 activ 0, DAX1 inh-2 4.0*, ssDAF12 agonist 0, hgDAF12 conf 16* and LXR ag 2 1.
For COc1ccc2nc(C)cc(SCC(=O)OC(C)C)c2c1 the results were hgDAF12 agonist 3, DAX1 inh-1 1, hcDAF-12 act -1, SMARCA2 activ 4, DAX1 inh-2 0 and ssDAF12 agonist -2.
`O=C(COc1ccc(Cl)cc1Cl)Nc1cccnc1` gave hgDAF12 agonist 15*, DAX1 inh-1 2, hcDAF-12 act 3, SMARCA2 activ 2, DAX1 inh-2 3, ssDAF12 agonist 0, hgDAF12 conf 14* and LXR ag 2 1.
For CCOC(=O)[C@]12CCCCC/C=C\1N(Cc1ccc(OC)cc1)C(=O)[C@H]2CC(=O)NCc1ccc(OC)c(OC)c1 the results were hgDAF12 agonist -1, hcDAF-12 act -2, SMARCA2 activ -4, DAX1 inh-2 0 and ssDAF12 agonist -2.
`O=C(NCc1ccccc1)[C@H]1CCCN1C(=O)[C@H]1CCCN1C(=O)c1ccc(F)cc1` gave hgDAF12 agonist 2, hcDAF-12 act -1, SMARCA2 activ -2, DAX1 inh-2 0 and ssDAF12 agonist -1.
COC(=O)c1ccc(COn2nnc3ccccc32)cc1 was read as hgDAF12 agonist 17*, DAX1 inh-1 0, hcDAF-12 act 4, SMARCA2 activ 4, DAX1 inh-2 3, ssDAF12 agonist 0, hgDAF12 conf 14* and LXR ag 2 1.
For C[C@H](O)[C@@H]1C(=O)N2CCc3c([nH]c4c(-c5ccc6c(c5)OCO6)cccc34)[C@@H]2C[C@@H]1N(C)C(=O)OCc1ccccc1 the results were hgDAF12 agonist 2, hcDAF-12 act -1, SMARCA2 activ -4, DAX1 inh-2 0 and ssDAF12 agonist -1.
O=C(CSc1nnc(NC(=O)c2ccccc2Cl)s1)Nc1ccc2c(c1)oc1ccccc12 was read as hgDAF12 agonist 14*, hcDAF-12 act 4, SMARCA2 activ 11*, DAX1 inh-2 2, ssDAF12 agonist 0, hgDAF12 conf 11* and LXR ag 2 0.
`CC(=O)Oc1ccc(C(=O)[C@H]2[C@H]3C(=O)N(c4ccc(C)cc4)C(=O)[C@H]3[C@@H]3C=CC=NN32)cc1` gave hgDAF12 agonist 16*, DAX1 inh-1 0, hcDAF-12 act 5.9*, SMARCA2 activ 1, DAX1 inh-2 2, ssDAF12 agonist 0, hgDAF12 conf 8 and LXR ag 2 0.
Screening COc1cccc(-n2c(SCC(=O)NCC3CCCO3)nc3c([nH]c4ccccc43)c2=O)c1 (stereo unspecified) returned hgDAF12 agonist -3, DAX1 inh-1 -1, hcDAF-12 act 4, SMARCA2 activ -3, DAX1 inh-2 1 and ssDAF12 agonist -1.
`Cc1ccc(N=Nc2c(N)nn(-c3ccccc3)c2N)cc1` gave hgDAF12 agonist 20*, DAX1 inh-1 0, hcDAF-12 act 2, SMARCA2 activ 3, DAX1 inh-2 1, ssDAF12 agonist 0.9*, hgDAF12 conf 25* and LXR ag 2 1.
`Cc1c(C(=O)Oc2ccc(F)cc2)sc2ncn(Cc3cccc(F)c3)c(=O)c12` gave hgDAF12 agonist -1, DAX1 inh-1 -1, hcDAF-12 act -2, SMARCA2 activ 1, DAX1 inh-2 0 and ssDAF12 agonist -1.
CCOc1ccc(-n2c(SCC(=O)Nc3ccccc3-c3ccccc3)nnc2-c2cccs2)cc1 was read as hgDAF12 agonist 4, hcDAF-12 act -2, SMARCA2 activ 3, DAX1 inh-2 -1 and ssDAF12 agonist -1.
